{"source": "PubChem BioAssay (NCI)", "note": "About 83,000 compounds went through this panel and 20% of them were active in at least one assay; those are over-represented in the sample as a whole.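 Note: values are percent growth. 100 is the growth of untreated cells, values between 100 and 0 indicate rising inhibition; between -100 and 0 indicates cell death.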 Active and inactive are the calls of the source. How the source made its calls: active means growth percent below 10; inactive means the rest.", "data": [{"test_system": "SW-620 colon", "assay": "NCI-60 one-dose screen, 48 h (100 = growth as untreated, 0 = no growth, -100 = all killed)", "settings": "10 µM unless noted", "values": [{"smiles": "Nc1nc(N)nc(N2CCCCC2)n1", "growth": "106% (inactive)"}, {"smiles": "O=C1NCC2CCCC1C2", "note": "(configuration not stated)", "growth": "120% (inactive)"}, {"smiles": "Cc1cc(CO)c(O)c(CO)c1", "growth": "99.9% (inactive)"}, {"smiles": "C#CC(O)c1ccccc1", "note": "(configuration not stated)", "growth": "102% (inactive)"}, {"smiles": "COC(c1ccc2c(c1)OCO2)C(C)Br", "note": "(configuration not stated)", "growth": "94.9% (inactive)"}, {"smiles": "O=C(O)c1ccccc1Cc1ccc2c(c1)CCCC2", "growth": "99.5% (inactive)"}, {"smiles": "O=[N+]([O-])c1ccc(-c2nc(N(CCO)CCO)c3ccccc3n2)o1", "growth": "-8.14% (active)"}, {"smiles": "O=Cc1ccc(Cl)c(Cl)c1", "growth": "118% (inactive)"}, {"smiles": "CCC(C)C1CCC(O)CC1", "note": "(configuration not stated)", "growth": "107% (inactive)"}, {"smiles": "CC(C)c1ncc([N+](=O)[O-])n1C", "growth": "98% (inactive)"}, {"smiles": "Cc1ccc(Cc2ccc(C)cc2)cc1", "growth": "102% (inactive)"}, {"smiles": "N#C/C(=C\\c1ccc2c(c1)OCO2)c1ccccc1", "growth": "41.4% (inactive)"}, {"smiles": "CCOC(=O)c1c[nH][nH]c1=O", "growth": "104% (inactive)"}, {"smiles": "O=c1[nH]c(=O)c2cc(Cl)cc(Cl)c2[nH]1", "growth": "105% (inactive)"}, {"smiles": "CC(=O)c1cc(O)ccc1O", "growth": "114% (inactive)"}, {"smiles": "Nc1ccn(C2CC(N)C(CO)O2)c(=O)n1", "note": "(configuration not stated)", "growth": "88.8% (inactive)"}, {"smiles": "CCOC(=O)C(C#N)=C1CCN(C)CC1", "growth": "97.2% (inactive)"}, {"smiles": "NNC(=O)c1ccccc1N", "growth": "103% (inactive)"}, {"smiles": "COC(CCCl)c1ccc(Cl)cc1", "note": "(configuration not stated)", "growth": "100% (inactive)"}, {"smiles": "COc1ccc(C2CCCCC2=O)cc1", "note": "(configuration not stated)", "growth": "104% (inactive)"}, {"smiles": "O=[N+]([O-])c1c(Cl)ncnc1Cl", "growth": "95.3% (inactive)"}, {"smiles": "CCN(CC)c1ccc2nc3ccc(N=Nc4ccc(N(C)C)cc4)cc3[n+](-c3ccccc3)c2c1", "growth": "-82.5% (active)"}, {"smiles": "c1ccc2[nH]c(Cc3nc4ccccc4[nH]3)nc2c1", "growth": "105% (inactive)"}, {"smiles": "CC1=CC(=Nc2ccc(N(C)C)cc2)C=C(C)C1=O", "growth": "93.8% (inactive)"}, {"smiles": "N#CCCN1C(=O)CCC1C(=O)O", "note": "(configuration not stated)", "growth": "96.6% (inactive)"}, {"smiles": "O=C(O)Cc1cccc2ccccc12", "growth": "102% (inactive)"}, {"smiles": "Cc1nc(C)c(C(=O)O)cc1C(=O)O", "growth": "109% (inactive)"}, {"smiles": "N#CC1(O)CCCCC1", "growth": "110% (inactive)"}, {"smiles": "CCNc1ncnc2[nH]ncc12", "growth": "99.2% (inactive)"}, {"smiles": "CC12CCC3c4ccc(O)cc4CCC3C1CCC2=O", "note": "(configuration not stated)", "growth": "110% (inactive)"}]}, {"test_system": "MCF7 breast", "assay": "NCI-60 one-dose screen, 48 h (100 = growth as untreated, 0 = no growth, -100 = all killed)", "settings": "10 µM unless noted", "values": [{"smiles": "Nc1nc(N)nc(N2CCCCC2)n1", "growth": "104% (inactive)"}, {"smiles": "C#CC(O)c1ccccc1", "note": "(configuration not stated)", "growth": "99.1% (inactive)"}, {"smiles": "COC(c1ccc2c(c1)OCO2)C(C)Br", "note": "(configuration not stated)", "growth": "110% (inactive)"}, {"smiles": "O=C(O)c1ccccc1Cc1ccc2c(c1)CCCC2", "growth": "91.7% (inactive)"}, {"smiles": "O=[N+]([O-])c1ccc(-c2nc(N(CCO)CCO)c3ccccc3n2)o1", "growth": "0.425% (active)"}, {"smiles": "O=Cc1ccc(Cl)c(Cl)c1", "growth": "98.4% (inactive)"}, {"smiles": "CCC(C)C1CCC(O)CC1", "note": "(configuration not stated)", "growth": "100% (inactive)"}, {"smiles": "CC(C)c1ncc([N+](=O)[O-])n1C", "growth": "97.2% (inactive)"}, {"smiles": "COc1ccc(/C=C\\C(=O)/C=C/c2ccc(OC)cc2)cc1", "growth": "11% (inactive)"}, {"smiles": "Cc1ccc(Cc2ccc(C)cc2)cc1", "growth": "99.4% (inactive)"}, {"smiles": "N#C/C(=C\\c1ccc2c(c1)OCO2)c1ccccc1", "growth": "53% (inactive)"}, {"smiles": "CCOC(=O)c1c[nH][nH]c1=O", "growth": "92.4% (inactive)"}, {"smiles": "CC(=O)c1cc(O)ccc1O", "growth": "101% (inactive)"}, {"smiles": "Nc1ccn(C2CC(N)C(CO)O2)c(=O)n1", "note": "(configuration not stated)", "growth": "66.5% (inactive)"}, {"smiles": "CNc1ccccc1C(N)=O", "growth": "92.7% (inactive)"}, {"smiles": "Cn1c(=O)[nH]c2ccccc2c1=O", "growth": "90.2% (inactive)"}, {"smiles": "NNC(=O)c1ccccc1N", "growth": "101% (inactive)"}, {"smiles": "COc1ccc(C2CCCCC2=O)cc1", "note": "(configuration not stated)", "growth": "103% (inactive)"}, {"smiles": "O=[N+]([O-])c1c(Cl)ncnc1Cl", "growth": "95.2% (inactive)"}, {"smiles": "c1ccc2[nH]c(Cc3nc4ccccc4[nH]3)nc2c1", "growth": "84.9% (inactive)"}, {"smiles": "CC1=CC(=Nc2ccc(N(C)C)cc2)C=C(C)C1=O", "growth": "77% (inactive)"}, {"smiles": "Cc1nc(C)c(C(=O)O)cc1C(=O)O", "growth": "109% (inactive)"}, {"smiles": "Clc1ccc(/C=C/c2ccccn2)cc1", "growth": "25.9% (inactive)"}, {"smiles": "CCNc1ncnc2[nH]ncc12", "growth": "93.3% (inactive)"}, {"smiles": "CC12CCC3c4ccc(O)cc4CCC3C1CCC2=O", "note": "(configuration not stated)", "growth": "128% (inactive)"}]}, {"test_system": "HCT-116 colon", "assay": "NCI-60 one-dose screen, 48 h (100 = growth as untreated, 0 = no growth, -100 = all killed)", "settings": "10 µM unless noted", "values": [{"smiles": "Nc1nc(N)nc(N2CCCCC2)n1", "growth": "106% (inactive)"}, {"smiles": "O=C1NCC2CCCC1C2", "note": "(configuration not stated)", "growth": "101% (inactive)"}, {"smiles": "Cc1cc(CO)c(O)c(CO)c1", "growth": "98.2% (inactive)"}, {"smiles": "C#CC(O)c1ccccc1", "note": "(configuration not stated)", "growth": "102% (inactive)"}, {"smiles": "COc1ccc(Br)c(C=O)c1", "growth": "22.5% (inactive)"}, {"smiles": "COC(c1ccc2c(c1)OCO2)C(C)Br", "note": "(configuration not stated)", "growth": "88.5% (inactive)"}, {"smiles": "O=C(O)c1ccccc1Cc1ccc2c(c1)CCCC2", "growth": "104% (inactive)"}, {"smiles": "O=[N+]([O-])c1ccc(-c2nc(N(CCO)CCO)c3ccccc3n2)o1", "growth": "-7.95% (active)"}, {"smiles": "O=Cc1ccc(Cl)c(Cl)c1", "growth": "107% (inactive)"}, {"smiles": "CCC(C)C1CCC(O)CC1", "note": "(configuration not stated)", "growth": "101% (inactive)"}, {"smiles": "CC(C)c1ncc([N+](=O)[O-])n1C", "growth": "107% (inactive)"}, {"smiles": "COc1ccc(/C=C\\C(=O)/C=C/c2ccc(OC)cc2)cc1", "growth": "-96.6% (active)"}, {"smiles": "Nc1cc2c(cc1Cl)C(=O)c1ccccc1C2=O", "growth": "1.71% (active)"}, {"smiles": "Cc1ccc(Cc2ccc(C)cc2)cc1", "growth": "107% (inactive)"}, {"smiles": "N#C/C(=C\\c1ccc2c(c1)OCO2)c1ccccc1", "growth": "53.3% (inactive)"}, {"smiles": "CCOC(=O)c1c[nH][nH]c1=O", "growth": "102% (inactive)"}, {"smiles": "O=c1[nH]c(=O)c2cc(Cl)cc(Cl)c2[nH]1", "growth": "98.3% (inactive)"}, {"smiles": "CC(=O)c1cc(O)ccc1O", "growth": "103% (inactive)"}, {"smiles": "Nc1ccn(C2CC(N)C(CO)O2)c(=O)n1", "note": "(configuration not stated)", "growth": "63.6% (inactive)"}, {"smiles": "CNc1ccccc1C(N)=O", "growth": "96.8% (inactive)"}, {"smiles": "Cn1c(=O)[nH]c2ccccc2c1=O", "growth": "103% (inactive)"}, {"smiles": "CCOC(=O)C(C#N)=C1CCN(C)CC1", "growth": "103% (inactive)"}, {"smiles": "NNC(=O)c1ccccc1N", "growth": "99.3% (inactive)"}, {"smiles": "COC(CCCl)c1ccc(Cl)cc1", "note": "(configuration not stated)", "growth": "103% (inactive)"}, {"smiles": "C=CCC(OC(C)=O)c1ccc(OC)c(OC)c1", "note": "(configuration not stated)", "growth": "103% (inactive)"}, {"smiles": "COc1ccc(C2CCCCC2=O)cc1", "note": "(configuration not stated)", "growth": "106% (inactive)"}, {"smiles": "O=[N+]([O-])c1c(Cl)ncnc1Cl", "growth": "115% (inactive)"}, {"smiles": "CCN(CC)c1ccc2nc3ccc(N=Nc4ccc(N(C)C)cc4)cc3[n+](-c3ccccc3)c2c1", "growth": "-70.3% (active)"}, {"smiles": "c1ccc2[nH]c(Cc3nc4ccccc4[nH]3)nc2c1", "growth": "89.8% (inactive)"}, {"smiles": "CC1=CC(=Nc2ccc(N(C)C)cc2)C=C(C)C1=O", "growth": "83.5% (inactive)"}, {"smiles": "N#CCCN1C(=O)CCC1C(=O)O", "note": "(configuration not stated)", "growth": "97.6% (inactive)"}, {"smiles": "O=C(O)Cc1cccc2ccccc12", "growth": "106% (inactive)"}, {"smiles": "Cc1nc(C)c(C(=O)O)cc1C(=O)O", "growth": "111% (inactive)"}, {"smiles": "Clc1ccc(/C=C/c2ccccn2)cc1", "growth": "81.6% (inactive)"}, {"smiles": "N#CC1(O)CCCCC1", "growth": "103% (inactive)"}, {"smiles": "CCNc1ncnc2[nH]ncc12", "growth": "105% (inactive)"}, {"smiles": "CC12CCC3c4ccc(O)cc4CCC3C1CCC2=O", "note": "(configuration not stated)", "growth": "95.3% (inactive)"}]}]}
